PrP UTR inh – suppresses PrP 5' UTR mRNA reporter expression; cell-based PrP 5' UTR mRNA reporter, plate reader; inhibition, % (no concentration beside the values); 340,000 tested, 0.35% active; in the data active = inhibition above about 52%; also: 0 = median of the neutral control wells
BJeLR lethal – BJeLR cell viability loss. BJeLR (HRASV12) viability, CellTiter-Glo ATP luminescence, 48 h. inhibition, % (test concentration not listed). 300,000 tested, 0.17% active; in the data active = inhibition above about 50%
PfHsp40 rescue – compounds rescuing yeast from Plasmodium falciparum HSP40 toxicity; S. cerevisiae expressing PfHsp40, growth rescue, ATP luminescence; growth rescue, % at 12.5 µM; 340,000 tested, 0.68% active; in the data active = growth rescue above about 28%, passing the limit was not always enough;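 also: yeast W303a lacking pdr1 and pdr3 grown in galactose medium; growth measured after three days at 30 °C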
PrPC TRFRET – inhibitors of human cell surface prion protein PrPC | inhibition, % at 13.8 µM | P04156 | TR-FRET read-out | 370,000 tested, 0.43% active; in the data active = inhibition above about 24%; also: 0% = median of the test wells and 100% = reference compound wells
SSB-PriA inh – K. pneumoniae PriA-SSBct interaction inhibition | 430,000 tested, 0.6% active | inhibition, % at 33 µM | AID 1272365 | AlphaScreen SSBct-PriA binding, biotinylated peptide; in the data active = inhibition mostly above about 37%, no sharp cut-off; inactive = mostly below about 20%;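 also: plate controls were negative control peptide for no effect and reference peptide for full effect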
RecA splice inh – inhibitors of M. tuberculosis RecA intein splicing | P9WHJ3 | cell-free RecA intein splicing, fluorescence | inhibition, % (test concentration not listed) | 290,000 tested, 0.75% active; in the data active = inhibition above about 30%;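 also: 0% = vehicle wells and 100% = reference inhibitor control wells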
Target sequence (P9WHJ3 whole entry, looked up, canonical isoform): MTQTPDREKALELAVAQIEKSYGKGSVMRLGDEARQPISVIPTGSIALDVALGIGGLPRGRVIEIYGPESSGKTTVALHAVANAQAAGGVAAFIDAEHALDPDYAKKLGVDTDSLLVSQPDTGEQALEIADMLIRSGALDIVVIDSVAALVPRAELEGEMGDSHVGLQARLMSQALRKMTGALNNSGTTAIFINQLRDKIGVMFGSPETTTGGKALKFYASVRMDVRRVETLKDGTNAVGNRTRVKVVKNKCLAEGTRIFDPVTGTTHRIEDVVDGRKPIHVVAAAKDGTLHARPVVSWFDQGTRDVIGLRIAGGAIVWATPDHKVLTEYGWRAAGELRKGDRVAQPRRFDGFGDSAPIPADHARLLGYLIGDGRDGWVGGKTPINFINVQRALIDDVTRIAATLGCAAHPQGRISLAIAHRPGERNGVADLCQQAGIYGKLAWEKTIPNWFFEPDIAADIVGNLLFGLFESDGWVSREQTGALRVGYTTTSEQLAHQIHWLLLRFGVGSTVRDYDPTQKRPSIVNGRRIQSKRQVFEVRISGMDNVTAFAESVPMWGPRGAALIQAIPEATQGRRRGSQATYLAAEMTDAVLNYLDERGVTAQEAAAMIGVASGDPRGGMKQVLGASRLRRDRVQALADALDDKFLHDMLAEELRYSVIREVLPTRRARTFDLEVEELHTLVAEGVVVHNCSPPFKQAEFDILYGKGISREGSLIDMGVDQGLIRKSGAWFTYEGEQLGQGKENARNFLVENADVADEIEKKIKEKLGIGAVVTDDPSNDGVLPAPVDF
* hit, by the source's call; · = no result given; + = active, no number; ! = not active in a repeat. In the library only some 1.9% were active in any assay of this set; here they are far more common.

SMILES	PrP UTR inh	BJeLR lethal	PfHsp40 rescue	PrPC TRFRET	SSB-PriA inh	RecA splice inh
COc1cc(/C=N/NC(=O)CC#N)ccc1OCc1ccccc1	·	·	·	·	+	·
COC(=O)c1ccccc1C(=O)N1CCC[C@H](Cc2nc(-c3cnccn3)no2)C1	·	·	·	·	-12	·
c1ccc(-c2cnc(-c3ccccc3)nn2)cc1	-24	10	0	-9	-16	1
O=C(O)c1cc2c(cn1)[nH]c1ccccc12	·	2	0	5	80*	-23
O=C(O)[C@@H]1CCCC[C@@H]1C(=O)N1CCc2ccccc2C1CN1C(=O)c2ccccc2C1=O (stereo partly drawn)	-21	5	-1	-6	55*	0
COc1ccc(C(=O)NN=C(C)CC(=O)Nc2ccc3c(c2)OCCO3)c(OC)c1	·	·	·	·	3	·
C=CCC[C@@H](Cc1ccc(F)cc1)C(=O)OC[C@@H]1CCCN1C(=O)[C@H](CC=C)CC(=O)N[C@H](CO)Cc1ccccc1	-24	·	45*	2	-5	·
COC(=O)C(=CNc1cccc2ccccc12)[N+](=O)[O-]	·	·	·	·	55*	·
O=C(NCCS(=O)(=O)NCCc1c[nH]c2ccccc12)c1ccccc1	·	·	·	·	13	·
O=[N+]([O-])c1ccc(C2CCCCC2=NOCc2ccccc2F)c([N+](=O)[O-])c1 (stereo not drawn)	·	·	·	·	50*	·
CC(C)S(=O)(=O)c1ccc(C(=O)Nc2nc(-c3ccccn3)cs2)cc1	·	·	·	·	106*	·
O=C(c1ccsc1)N1CCC(Oc2cccnn2)CC1	·	·	·	·	-6	·
N#CCC(=O)N/N=C\c1ccccc1OC/C=C/c1ccccc1	-34	13	1	7	·	3
O=C(CSc1ccccc1)NC(=O)NCc1ccccc1	-7	4	84*	2	0	0
CC(C)OCCCNC(=O)NC1CC(=O)N(c2ccc(Cl)cc2)C1 (stereo not drawn)	·	·	·	·	0	·
N#Cc1cccnc1N1CCC(CNC(=O)Cc2cccs2)CC1	·	·	·	·	-6	·
CCc1ccc(OCC(=O)NNC(=S)NC(=O)C2CCCCC2)c(Br)c1	0	-12	9	1	-6	·
COc1ccc(-c2cc(N)n(S(=O)(=O)c3c(F)c(F)c(F)c(F)c3F)n2)cc1OC	-18	-15	0	-5	2	97*
COCC(=O)N1CCCc2ccc(NS(=O)(=O)CC34CCC(CC3=O)C4(C)C)cc21 (stereo not drawn)	·	·	·	·	36*	·
COc1ccc2ccc3c(c2c1)N=CC1(O3)N(C)c2ccccc2C1(C)C (stereo not drawn)	-13	-2	-1	·	6	76*
COCCNC(=S)NNC(=O)c1ccccn1	·	·	·	·	156*	·
CCOc1cccc2sc(N(CCCN(C)C)C(=O)c3ccc(S(=O)(=O)N(C)Cc4ccccc4)cc3)nc12	3	-5	-1	-24	38*!	7
N#Cc1ccc(-c2nc3cc(Cl)ccc3c(=O)n2O)cc1	8	-1	136*	-4	-5	-1
CCCCCCCCSCc1ccc(O)c2ncccc12	·	·	·	·	73*	·
CCCC(NC(=O)CCl)c1ccccc1 (stereo not drawn)	-32	1	0	-12	-9	8
SMILES	PrP UTR inh	BJeLR lethal	PfHsp40 rescue	PrPC TRFRET	SSB-PriA inh	RecA splice inh
COC(=O)N1CCC(CNC(=O)Nc2ccc(C(F)(F)F)cc2)CC1	·	·	·	·	-5	·
COc1cc(SC#N)ccc1N=Cc1c(C)[nH]n(-c2ccc(C)cc2C)c1=O	-10	10	38*	15	12	-3
COc1cc(-c2ccc(=O)[nH]n2)ccc1OC(F)F	35	-3	43*	12	-2	-1
CC1(C)CC(=O)c2sc(NC(=O)c3cccc(N4C(=O)CCC4=O)c3)nc2C1	·	·	·	·	7	·
Oc1c(Br)cc(Br)cc1CNc1ccc(F)cc1	-17	-4	187*	-5	-2	12
COc1ccccc1C1C(=C(O)c2cnn(-c3ccccc3)c2C)C(=O)C(=O)N1CCN(C)C (stereo not drawn)	·	·	·	·	-7	·
Cn1c(-c2ccccc2F)cc2onc(-c3ccccc3)c2c1=O	-5	·	0	-5	-25	·
COc1ccc(CCNC(=O)CSc2nc(-c3ccccc3)cc(=O)[nH]2)cc1OC	·	·	·	·	-8	·
COc1ccc(C2c3ccc4ccccc4c3Oc3ncn(CCCN(C)C)c(=N)c32)cc1 (stereo not drawn)	5	54*	4	-4	1	11
Cc1ccc(/C=C2/C(=O)c3ccc(C(=O)O)cc3C2=O)o1	-11	13	45*	-8	9	1
O=C(NCC1CC1(Cl)Cl)Nc1ccc(Cl)c(Cl)c1 (stereo not drawn)	-38	-10	304*	13	-46	18
C=CCn1c(COc2ccccc2)nnc1SCC(=O)N/N=C/c1ccc(C)cc1	-14	-7	0	2	·	0
CCNc1nc2c(c(=O)n(C)c(=O)n2C)n1Cc1ccc(Cl)cc1	-14	19	0	12	0	-2
CC(Nc1cccc2ccccc12)C(=O)NN=Cc1ccccn1 (stereo not drawn)	·	·	·	·	85*	·
O=C1c2ccccc2C(=O)c2c1ccc(O)c2O	-3	·	17	-46	-3	·
O=C(NC(=S)NCc1ccc2c(c1)OCO2)c1ccccc1	-14	9	52*	2	-11	-6
Cc1cc(C)n(-c2nc(CCNC(=O)CCn3cnc4ccccc4c3=O)cs2)n1	·	·	·	·	-15	·
Cc1nc2ccccn2c1-c1csc(Nc2cccc(O)c2)n1	-20	55*	1	-5	8	4
COC(=O)c1ccc2nc(N)sc2c1	·	·	·	·	53*	·
O=C(NC1CCc2ccccc21)C1CCN(S(=O)(=O)N2CCCC2)CC1 (stereo not drawn)	·	·	·	·	2	·
Fc1cccc(CSc2nnc3c(n2)[nH]c2ccccc23)c1	-66	16	0	-4	-9	1
O=c1c2[nH]c3ccccc3c2ncn1CCCn1ccnc1	-12	-3	1	-9	-1	-2
CC(=NNC(=O)c1ccccc1C)c1ccc(NC(=O)c2cccs2)cc1	·	·	·	·	-10	·
CC(=NNc1nc(N2CCCCC2)nc(N2CCOCC2)n1)c1cccs1	·	·	·	·	-6	·
O=[N+]([O-])c1ccc(Sc2cccc3cccnc23)c2ncccc12	·	·	·	·	45	·
O=c1c2ccccc2nc(COc2ccccc2)n1/N=C/c1ccc(O)cc1O	-2	3	52*	4	·	14
N#C/C(=C\c1ccc2c(c1)OCO2)C(=O)NCc1ccco1	-23	5	53*	2	-4	-2
CCOc1ccccc1NC(=O)c1ccccc1NC(=O)c1ccco1	-13	-3	-1	-8	-7	0
COc1ccc(NC(=O)c2ccc(C(=O)Nc3ccc(OC)cc3OC)cc2)c(OC)c1	-112	-5	0	-1	-4	-1
O=C(N[C@@H](Cc1ccccc1)C(=O)CCl)OCc1ccccc1	-3	·	320*	8	-10	·

Screening data deposited in PubChem by several laboratories.
